Only some compounds are listed: those with a hit (about 1.3% of all), similar ones and a draw of the others.
Hsp90 Hop PPI: qHTS Assay for Disrupters of an Hsp90 Co-Chaperone Interaction. Potency, µM (top dose mostly 57 µM), without a hit: at the highest dose activity change, negative = inhibition. AlphaScreen TPR2A-His6 binding biotin-Hsp90 C-terminal peptide. 71,000 tested, 0.44% active. Hsp90 C-terminal peptide / TPR2A (Hop) interaction, human; active = well fitted curve in either direction with a large enough effect; inconclusive = small, poorly fitted or top-dose-only effect, or another doubt; note: potency is the fitted concentration of half-maximal effect; % is set by controls: 0 for no effect and ±100 for the full control effect
UbGFP stabilizer: Ubiquitin-GFP Assay; AID 526, 2006; Potency, µM (highest dose often 45.9 µM), for inactives: at the top dose activation (GFP accumulation), actives largely listed as activators; Ubiquitin-GFP reporter cells, proteasome inhibition, GFP fluorescence; response scale: untreated = 0%, 10 µM MG-132 = 100%; 67,000 tested, under 10 active; active = well fitted activation curve with a large enough effect, not every such curve was filed as active; inconclusive = small, poorly fitted or top-dose-only effect, or another doubt; inactive = no such curve, though single readings can be large or run the other way; note: potency is the fitted concentration of half-maximal effect
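Proteasome blockade was scored as a rise in GFP-expressing U2OS cells carrying a ubiquitin(G76V)-GFP construct, imaged after 4 hr compound treatment at 37 °C across a 46 uM–2.9 nM series.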
GFP derepression: qHTS Assay for Epigenetic Modulators. mouse C127i GFP locus derepression, cytometry, 30 h. Potency, µM (series often up to 46.1 µM), inactives show top-dose GFP derepression (activation). 68,000 tested, 0.09% active; note: % of control where 0% means no effect
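Murine C127i mammary cells carrying a silenced, stably integrated CMV-driven GFP reporter were treated with compound for 30 hours at 37 C. After PBS washes, GFP-positive cells were counted by laser-scanning microplate cytometry.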
USP2a inhib: qHTS Assay for Inhibitors of Ubiquitin-specific Protease USP2a; Ubiquitin carboxyl-terminal hydrolase 2 (Homo sapiens), O75604; USP2a enzymatic assay, qHTS inhibition; Potency, µM (top dose mostly 38.3 µM), inactives show at the top dose activity change, negative = inhibition, hits mostly inhibitors; 60,000 tested, 0.1% active; note: potency is the fitted concentration of half-maximal effect; nearly all actives have a fitted effect of over 60% in size
Target sequence (O75604 whole entry, looked up): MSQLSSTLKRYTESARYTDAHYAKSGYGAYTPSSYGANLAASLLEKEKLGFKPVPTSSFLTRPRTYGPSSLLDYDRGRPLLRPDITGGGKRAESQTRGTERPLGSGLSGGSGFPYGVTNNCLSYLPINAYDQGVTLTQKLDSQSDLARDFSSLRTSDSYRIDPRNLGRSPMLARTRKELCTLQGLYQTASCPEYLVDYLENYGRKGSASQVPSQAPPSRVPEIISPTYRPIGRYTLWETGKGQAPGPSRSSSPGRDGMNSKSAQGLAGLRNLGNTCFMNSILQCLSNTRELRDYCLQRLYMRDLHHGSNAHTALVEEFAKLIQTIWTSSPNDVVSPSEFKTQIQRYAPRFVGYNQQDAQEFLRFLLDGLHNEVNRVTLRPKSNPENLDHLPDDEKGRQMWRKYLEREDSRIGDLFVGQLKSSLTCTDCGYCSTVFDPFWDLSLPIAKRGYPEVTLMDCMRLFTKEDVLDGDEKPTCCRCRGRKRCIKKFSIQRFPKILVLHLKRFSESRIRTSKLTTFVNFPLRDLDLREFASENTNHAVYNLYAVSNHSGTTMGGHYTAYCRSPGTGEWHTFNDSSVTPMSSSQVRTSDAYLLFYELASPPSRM
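Coupled readout: USP2-cleaved Ub-PLA2 (20nM final) turns over NBD C6-HPC (20uM final), Ex 460nm/Em 535nm after 2.5 h, time-zero read flagging artifacts. Enzyme (20nM final, pH 8.0 Tris) given 30 min RT with compound first; NEM defines full inhibition.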
HBB splice mod: qHTS Assay for Modulators of Hemoglobin Beta Chain Splicing; HBB splicing reporter cell assay, activation; EGFP reporter with mutant IVS2-654 intron; response scale: normalised to 500 nM splice-correcting PNA; Potency, µM (highest dose often 46.1 µM), for inactives: top-dose activation, usual class: activators; 65,000 tested, 0.06% active; note: potency is the fitted concentration of half-maximal effect; 0% is about no effect
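Compounds were applied for 2 days to HeLa EGFP-654 cells, 500/well in Optimem with 2% FCS. The reporter's EGFP is disrupted by mis-splicing of beta-globin intron IVS2-654. Readout: summed well GFP fluorescence from 488 nm laser scanning; reference was 500 nM antisense […] 654 PNA.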
Bst PK mod: Pyruvate Kinase; AID 361, 2006; 51,000 tested, 1.2% active; Potency, µM; purified pyruvate kinase, luminescence ATP production; ribose 5-phosphate activator present at AC10; in the data active = potency below about 11 µM; inconclusive = mostly about 12 µM to 25 µM;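 the screen sought inhibitors and activators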;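 note: potency is the fitted concentration of half-maximal effect; scaled between full activation by ribose 5 phosphate and full inhibition by luteolin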
* marks the source's active call; other numbers are inactive results; i = inactive; ? = inconclusive; . = not tested or not shown; ! = not confirmed by another sample; [ ] = remark or other dose. Unless noted, calls come from the whole dose curve; as a rule, active = well fitted curve in the direction sought with a large enough effect; inconclusive = small, poorly fitted or top-dose-only effect, or another doubt; inactive = no such curve, though single readings can be large; an effect the other way counts as inactive or inconclusive.

SMILES	Hsp90 Hop PPI	UbGFP stabilizer	GFP derepression	USP2a inhib	HBB splice mod	Bst PK mod
Cc1nnc(SCC(=O)Nc2nsc(-c3ccccc3)n2)s1	-6%	-4%	0%	-1%	5%	.
Cc1cccc2cc(C#N)c(SCC(=O)N3CC(=O)Nc4ccccc43)nc12	0%	16%	16µM*	38%	?	>57
Cn1nnnc1SCc1ccc(C(=O)Nc2nccs2)cc1	-1%	8%	6%	27%	0%	1*
O=S(=O)(NCCNC/C=C\c1ccc(Br)cc1)c1cccc2cnccc12	-16%	0%	-1%	21%	1%	.
Fc1ccc(-c2nnc(-c3ccc(Cl)cc3)o2)cc1	3%	4%	-2%	-4%	-1%	.
COc1ccc([C@@H]2OC[C@]3(COC(C)=O)[C@H](C)C=C(C)[C@@H]2[C@H]3C)cc1	?	-1%	0%[9.22 µM]	.	.	.
CCNC(=O)[C@@H]1O[C@@H](n2cnc3c(N)nc(NCCc4ccc(CCC(=O)O)cc4)nc32)[C@H](O)[C@@H]1O	?	-6%	1%	8%	0%	.
O=C(CN1C(=O)c2cccc3cccc1c23)Nc1ccc(S(=O)(=O)N2CCOCC2)cc1	26%	-8%	3%	45%	-1%	10*
CCCC[C@@H]1C[C@H]1C(NC(=O)Cc1ccccc1)c1ccc(-c2ccccc2)cc1 (stereo not given in full)	?	.	.	.	0%	.
CC(=O)Nc1ccc(-c2cn3ccsc3n2)cc1	-7%	-4%	-4%	6%	1%	?
Brc1ccc(-c2cn3cccnc3n2)cc1	2%	-10%	-2%	5%	-1%	5.9*
O=C(O)C1=CC(=C(c2ccc(O)c(C(=O)O)c2)c2ccc(O)c(C(=O)O)c2)C=CC1=O	?	-3%	-1%	20µM*!	-2%	.
COc1ccc(-c2cnn(-c3ccccc3)c2N)cc1OC	-4%[11 µM]	5%[9.17 µM]	3%	-3%[7.66 µM]	-3%[0.0738 µM]	.
Cc1ccc(C(=O)/C=C/Nc2cccc(O)c2)cc1	.	.	8%[20.6 µM]	.	.	1.3*
O=C(CN1C(=O)c2cccc3cccc1c23)NCc1ccc2c(c1)OCO2	1%	-2%	0%	11%	2%	2.8*
CC(C)(C)NC(=O)C(c1ccncc1)N(C(=O)c1csnn1)C1CC1 (stereo not given)	-2%	-8%	-2%	5%	0%	9.1*
CCOC(=O)CSc1cccc2cccnc12	16µM*	-5%	?	6%	8%	>57
CC(C)C(=O)Nc1cccc(-c2cn3ccsc3n2)c1	-5%	-5%	-3%	4%	-1%	.
Nc1nc2c(s1)CCc1c-2cnn1-c1ccccc1	-26%	-1%	2%	-24%	-1%	10*
COc1ccc(-c2cc(C(F)(F)F)nc(N3CCCCCC3)n2)cc1	25µM*	3%	0%	-9%	-2%	>57
CCCc1ccc(Oc2c(-c3ccc(O)c(C)c3O)n[nH]c2C)cc1	-13%	-6%	4%	16µM*	1%	.
Cc1ccc2nc(-c3ccc(NC(=O)c4ccco4)cc3)[nH]c2c1	-18%	-1%	-2%	18%	-1%	7.2*
Oc1[nH]c2ccccc2c1C1=NCCCC1	-10%	4%	-2%	0%	3%[1.84 µM]	i
Brc1ccc(-c2nc(-c3ccccc3)no2)o1	28%	3%	0%	-9%	-2%	i
C=C(CO)[C@H]1Cc2c(ccc3c2O[C@H]2COc4cc(OC)c(OC)cc4[C@@H]2C3=O)O1	-9%	2%	-5%[9.22 µM]	.	.	.
SMILES	Hsp90 Hop PPI	UbGFP stabilizer	GFP derepression	USP2a inhib	HBB splice mod	Bst PK mod
O=C(Nc1ccc2c(c1)OCO2)c1c(F)c(F)c(F)c(F)c1F	7%	-2%	-3%	1%	-1%	>57
COC(=O)NC(c1ccco1)[C@@]1(C(=O)OC)CCCC1=O (stereo not given in full)	.	.	.	.	2%[9.22 µM]	.
Cc1ccc2cc(C)c3nnc(SCC(=O)NCc4ccco4)n3c2c1	-5%	0%	0%	1%	-3%	?
OC[C@@H]1O[C@H](O)[C@@H](Cl)[C@H](O)[C@@H]1O	1%	5%	4%	2%	0%	.
Cc1cc(N)c2ccccc2[n+]1CCCCCCCCCCCCCC[n+]1c(C)cc(N)c2ccccc21	?	-9%	-1%	16µM*	-1%	.
O=C(O)c1cccc(OCCO)c1	0%[11 µM]	1%[9.17 µM]	0%[9.22 µM]	.	2%[9.22 µM]	.
O=C(COc1ccc(Cl)cc1Cl)Nc1ccccn1	3%	-4%	0%	5%	-1%	0.13*
O=C(NCC1CCCO1)c1ccccc1-c1nc(-c2ccc(Cl)cc2)no1 (stereo not given)	1%	-4%	2%	11%	-1%	10*
COc1ccccc1N1CCN(c2nc(-c3ccccc3)cc(C(F)(F)F)n2)CC1	-2%	-1%	2%	-7%	-1%	>57
CCCCN(C)c1nc(-c2ccco2)c2c(c1C#N)CC(C)(C)OC2	25µM*	-6%	.	.	0%	.
O=c1nc2n(c3ccccc13)Cc1ccccc1-2	0%	2%	2%	-4%	0%	>11
COC(=O)c1ccc(-c2nc3ccc(C)cc3o2)cc1	1%	-1%	0%	-6%	.	3.3*
O=C(COc1ccccc1Cl)Nc1ccc(Cl)cn1	?	-16%	2%	-14%	0%	.
O=Nc1c(-c2c(O)[nH]c3cc(Br)ccc23)[nH]c2ccccc12	.	.	.	13µM*	.	.
COc1ccc(NC(=O)C2CSC3c4ccccc4C(=O)N23)cc1 (stereo not given)	.	.	5%[20.6 µM]	.	.	11*
Cc1cccc(-c2noc(-c3ccccc3C(=O)NCC3CCCO3)n2)c1 (stereo not given)	4%	7%	3%	27%	2%[1.84 µM]	.
COc1ccc(-c2cc(C(F)(F)F)nc(N3CCCCC3)n2)cc1OC	25µM*	3%	-1%	?	1%	>57
Cc1cccc2cc(C#N)c(SCC(=O)N3CCC(C)CC3)nc12	-1%	-4%	-2%	30%	0%[57.5 µM]	>57
CC(=O)Nc1cc(CN2CCCCC2)c(O)c2ncccc12	4µM*	1%[9.17 µM]	0%[9.22 µM]	.	0%[9.22 µM]	.
COc1ccc(-c2cc(C(F)(F)F)n3nc(C)cc3n2)cc1	?	22%	0%	.	0%	.
Cc1ccc(-c2cn3c(n2)CCCC3)cc1	-3%	-3%	9%	-7%	4%[0.369 µM]	>57
Nc1ccn([C@H]2CC[C@H](CO)O2)c(=O)n1	-4%	0%	2%	.	0%	.
Cc1cc(-c2ccc(N=Nc3ccc4c(S(=O)(=O)O)cc(S(=O)(=O)O)c(N)c4c3O)c(C)c2)ccc1N=Nc1ccc2c(S(=O)(=O)O)cc(S(=O)(=O)O)c(N)c2c1O	4µM*	-1%	-1%	.	.	.
Cc1ccc(NC(=O)c2ccccc2)s1	-4%	3%	0%	-4%	-2%	8.3*
